Data reported in PMC5540273 (PLoS ONE, 2017).

Experiments:
Conditions in all cases: concentration: 1 μM, replicates: in singlicate; n = 1
CAMK2D = system: CAMK2D
CAMK2G = system: CAMK2G
CAMK4 = system: CAMK4
CAMKK1 = system: CAMKK1
CAMKK2 = system: CAMKK2
CASK = system: CASK
CDC2L1 = system: T1, CDC2L1
T1 construct: gene CDK11B

CDC2L2 = system: CDC2L2
CDC2L5 = system: T2, CDC2L5
T2 construct: gene CDK13

CDK11 = system: T3, CDK11
T3 construct: gene CDK19

CDK2 = system: CDK2
CDK3 = system: CDK3
CDK4-cyclinD1 = system: CDK4-cyclinD1
CDK4-cyclinD3 = system: CDK4-cyclinD3
CDK4 = system: CDK4
CDK5 = system: CDK5
CDK7 = system: CDK7
CDK8 = system: CDK8
CDK9 = system: CDK9
CDKL1 = system: CDKL1
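Also: KINOMEscan kinase panel screen.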

Row | Compound | %Inh (CAMK2D) | %Inh (CAMK2G) | %Inh (CAMK4) | %Inh (CAMKK1) | %Inh (CAMKK2) | %Inh (CASK) | %Inh (CDC2L1) | %Inh (CDC2L2) | %Inh (CDC2L5) | %Inh (CDK11) | %Inh (CDK2) | %Inh (CDK3) | %Inh (CDK4-cyclinD1) | %Inh (CDK4-cyclinD3) | %Inh (CDK4) | %Inh (CDK5) | %Inh (CDK7) | %Inh (CDK8) | %Inh (CDK9) | %Inh (CDKL1)
1 | COc1ccc(Nc2nccc(N3CCC(NC(=O)c4cccc(NC(C)=O)c4)C3)n2)cc1 (stereo not drawn) [GSK1379732] | 8% | 26% | 3% | 0% | 26% | 13% | 0% | 11% | 0% | 15% | 0% | 0% | 20% | 0% | 0% | 0% | 3% | 56% | 0% | 9%
2 | O=C(NCCCN1CCCC1=O)c1cnc(NCc2cc(Cl)ccc2Cl)nc1NC1CCNCC1 | 0% | 0% | 0% | 4% | 1% | 78% | 0% | 0% | 0% | 4% | 0% | 2% | 0% | 0% | 0% | 11% | 33% | 0% | 0% | 3%
3 | Cc1cc(N2CCC(NS(=O)(=O)c3ccc(F)cc3)CC2)nc(Nc2cccc(C#N)c2)n1.O=C(O)C(F)(F)F [GSK1653537] | 3% | 1% | 0% | 5% | 0% | 0% | 0% | 0% | 0% | 0% | 4% | 0% | 0% | 0% | 5% | 0% | 0% | 10% | 0% | 0%
4 | Cl.Fc1ccccc1COc1ccc(Nc2ncnc3ccc(-c4nnc(C(F)(F)F)o4)cc23)cc1Cl [GW424170] | 0% | 14% | 0% | 1% | 10% | 0% | 0% | 15% | 0% | 2% | 0% | 0% | 0% | 0% | 26% | 0% | 0% | 29% | 0% | 3%
5 | O=c1cc(N2CCOCC2)nc2n(Cc3cccc(Cl)c3)ccn12 [GSK2296823] | 0% | 3% | 0% | 17% | 0% | 3% | 0% | 6% | 0% | 0% | 0% | 3% | 0% | 13% | 0% | 0% | 0% | 0% | 0% | 9%
6 | Oc1ccc2ncnc(Nc3ccc(OCc4ccccc4)cc3)c2c1 [GI262866] | 1% | 2% | 0% | 0% | 0% | 8% | 0% | 0% | 0% | 36% | 0% | 22% | 0% | 0% | 16% | 0% | 0% | 21% | 0% | 0%
7 | C[C@@H]1CCN(C(=O)CO)C[C@@H]1N(C)c1ncnc2[nH]ccc12 | 0% | 13% | 20% | 4% | 11% | 0% | 0% | 0% | 0% | 6% | 0% | 0% | 0% | 0% | 0% | 4% | 20% | 0% | 9% | 12%
8 | O=C(Nc1ccccc1F)NC1CCN(c2ccnc(Nc3ccc(F)cc3)n2)C1 (stereo not drawn) [GSK1379722] | 0% | 12% | 0% | 0% | 3% | 17% | 0% | 0% | 0% | 19% | 0% | 16% | 0% | 2% | 31% | 0% | 0% | 22% | 0% | 18%
9 | CN1CCC(n2cnc(-c3ccc(F)cc3)c2-c2ccnc(NC3CCNCC3)n2)CC1 [SB-229482] | 7% | 0% | 7% | 14% | 26% | 20% | 0% | 8% | 31% | 0% | 0% | 0% | 33% | 11% | 44% | 4% | 30% | 11% | 0% | 0%
10 | CC(=O)Nc1n[nH]c2ncc(-c3ccccc3)cc12 [SB-548492] | 0% | 17% | 0% | 0% | 4% | 0% | 0% | 14% | 21% | 0% | 8% | 12% | 0% | 1% | 25% | 11% | 17% | 0% | 0% | 30%
11 | CC(C)(C)OC(=O)NC1CCCN(c2cc(-c3ccc4c(N)n[nH]c4c3)nc(N)n2)C1 (stereo not drawn) [GSK2286096] | 16% | 18% | 0% | 0% | 32% | 2% | 8% | 0% | 0% | 38% | 0% | 0% | 0% | 0% | 0% | 0% | 0% | 0% | 2% | 0%
12 | Fc1cccc(COc2ccc(Nc3ncnc4nn5ccccc5c34)cc2Cl)c1 [GW689066] | 0% | 10% | 0% | 5% | 0% | 0% | 0% | 0% | 0% | 2% | 0% | 0% | 13% | 0% | 33% | 0% | 0% | 37% | 0% | 0%
13 | Nc1nc(-c2cccnc2)c(-c2ccnc3ccccc23)s1 [GW684083] | 2% | 27% | 0% | 0% | 19% | 14% | 0% | 12% | 0% | 8% | 0% | 11% | 16% | 0% | 41% | 0% | 0% | 46% | 0% | 13%
14 | Nc1n[nH]c2nnc(-c3ccccc3)cc12 [SB-517389] | 2% | 0% | 0% | 0% | 0% | 18% | 0% | 0% | 0% | 0% | 0% | 20% | 0% | 22% | 0% | 0% | 0% | 0% | 21% | 0%
15 | FC(F)(F)c1ccc(-c2nn3ncccc3c2-c2ccnc(Nc3cccc(C(F)(F)F)c3)n2)cc1 [GW828205] | 0% | 0% | 17% | 6% | 0% | 0% | 0% | 3% | 0% | 0% | 1% | 0% | 2% | 0% | 0% | 0% | 0% | 32% | 0% | 55%
16 | COc1ccc(-c2oc3ncnc(N)c3c2-c2ccc(OC)cc2)cc1 [SB-589132] | 3% | 2% | 13% | 0% | 0% | 0% | 0% | 0% | 0% | 11% | 0% | 6% | 27% | 12% | 59% | 0% | 0% | 62% | 0% | 5%
17 | COC(=O)c1c(-c2ccccc2)c2cc(Cl)ccc2c(=O)n1Cc1ccc(S(C)(=O)=O)cc1 | 5% | 9% | 0% | 0% | 14% | 0% | 10% | 10% | 29% | 0% | 0% | 0% | 0% | 4% | 0% | 7% | 10% | 0% | 7% | 9%
18 | CC(C)N1CCC(n2cnc(-c3ccc(F)cc3)c2-c2ccnc(N)n2)CC1 [SB-223132] | 1% | 4% | 0% | 21% | 6% | 0% | 5% | 19% | 0% | 10% | 0% | 28% | 0% | 0% | 10% | 0% | 0% | 54% | 0% | 57%
19 | COc1cc2c(Nc3cccc(NC(=O)c4ccccc4)c3)ncnc2cc1OCCCN1CCOCC1 [GSK223810] | 0% | 15% | 0% | 1% | 0% | 6% | 0% | 11% | 0% | 3% | 0% | 5% | 0% | 0% | 0% | 0% | 0% | 14% | 0% | 0%
20 | COc1cc2ncnc(Nc3ccc(OCc4ccccc4Br)c(Cl)c3)c2cc1OC.Cl [GI261590] | 0% | 14% | 0% | 0% | 0% | 0% | 2% | 18% | 0% | 21% | 0% | 8% | 13% | 6% | 8% | 18% | 0% | 0% | 9% | 20%
21 | Fc1ccc(-c2ncn(CCCNCc3ccccc3)c2-c2ccncc2)cc1 | 0% | 0% | 4% | 0% | 0% | 27% | 0% | 0% | 18% | 0% | 0% | 7% | 0% | 13% | 0% | 4% | 27% | 0% | 0% | 0%
